# Source: PubChem BioAssay (NCATS)
# Records with an inconclusive call do not appear. Where a call stands in place of a potency, no number is given. The source made the active and inactive calls. Calls come from the whole dose curve; as a rule, active = well fitted cell-killing curve with a large enough effect; inconclusive = small, poorly fitted or top-dose-only effect, or effect the other way; inactive = flat fitted curve, though single readings scatter.
# Tested on: Tov-21-G
# Experiment: Primary qHTS to identify gynecologic anti-cancer compounds using libraries of approved drugs and bioactive compounds (AID 1345084); note: nearly all actives have a fitted effect of over 55% in size
# Conditions: Gynecologic cancer cell panel viability, ATPlite luminescence, 48 h; series mostly up to 57.5 µM
# In short: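 48 h compound exposure at 37 C, 5% CO2; five-point qHTS. ATPlite luminescence readout of cell ATP.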
row,Structure (SMILES),Potency
1,COC(=O)c1sccc1S(=O)(=O)Nc1ccc(Nc2ccccc2)cc1OC,inactive
2,CNC(=O)c1ccc2c(c1)CCO[C@H]2CCN1CCN(c2ccc(OC)cc2)CC1,inactive
3,O=C(Nc1ccc(-n2nc(C(F)(F)F)cc2C(F)(F)F)cc1)c1ccncc1F,inactive
4,C[C@@H]1C[C@H]2O[C@@]3(O[C@@H]2C(C)(C)O)C(O)[C@@]2(C)C4CCC5C(C)(C)[C@@H](O[C@H]6OC[C@H](O)[C@@H](O)[C@@H]6O)CC[C@@]56C[C@@]46CC[C@]2(C)C13 (some centres undefined),inactive
5,CC(O)C(C)n1ncn(-c2ccc(N3CCN(c4ccc(OCC5COC(Cn6cncn6)(c6ccc(Cl)cc6Cl)O5)cc4)CC3)cc2)c1=O (centres undefined),inactive
6,CCn1c2ccccc2c2cc(Nc3ccnc(NCCCN4CCOCC4)n3)ccc21,inactive
7,CC(=O)OC1CC2(C)C(CCC(C)C23Cc2c(O)cc(CO)c(C=O)c2O3)C(C)(C)C1O (centres undefined),inactive
8,CCOC(=O)c1ccc(OCCC2CCN(c3ccc(C)nn3)CC2)cc1,inactive
9,C/C=C(\C)C(=O)OC1C(C)C2(O)C(C=C(CO)CC3(O)C(=O)C(C)=CC32)C2C(C)(C)C12OC(C)=O (centres undefined),inactive
10,COc1ccccc1OCCNCC(O)CCOc1cccc2[nH]c3ccccc3c12 (centres undefined),inactive
11,COc1ccc(NC(=O)C2C[C@H](C)CC[C@H]2C(C)C)cc1 (some centres undefined),inactive
12,CNc1nc(Nc2ccc(C(=O)N3CCOCC3)cc2OC)nc2[nH]cc(Cl)c12,inactive
13,O=C(Nc1ncc([N+](=O)[O-])s1)c1ccccc1O,inactive
14,Cc1nc(C(=O)N2CCC[C@H]2Cc2nnc(-c3ccccc3)o2)c(-c2ccccc2F)s1,inactive
